The values below come from PubChem BioAssay (NCATS).

Inconclusive results are not listed. Activity calls are given as the source filed them. Calls follow the shape of the dose curve; as a rule, active = well fitted curve in the direction sought with a large enough effect; inconclusive = small, poorly fitted or top-dose-only effect, or another doubt; inactive = no such curve, though single readings can be large; an effect the other way counts as inactive or inconclusive.

The target in test [1] is Cytochrome P450 3A4 (Homo sapiens) (UniProt P08684). In words: qHTS Assay for Activators of Cytochrome P450 3A4 (AID 885). Also: nearly all actives have a fitted effect of over 65% in size. In short, it runs like this:
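Activators are scored by enhanced luminescence from CYP3A4 conversion of luciferin-PPXE (25uM, equal to KM) to luciferin, after 60 min at RT with an NADPH-regenerating system.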

The target in test [2] is ATP-dependent 6-phosphofructokinase (Trypanosoma brucei brucei) (UniProt O15648). Put plainly: qHTS Assay to Find Inhibitors of T. brucei phosphofructokinase: hit validation (AID 492961).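 Also: luminescence reports ADP formed as PFK phosphorylates fructose-6-phosphate with ATP.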 In short, it runs like this: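 PFK 1.25 nM, F6P 0.5 mM, ATP 0.1 mM, MgCl2 5 mM, 0.1 M TEA pH 8.0, Tween20 0.01%, BSA 0.1%; 45 min RT. ADP-Glo two-step detection, luminescence. qHTS titration; curve fitting with curve-class categorization.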
(In general: qHTS replaces the single test concentration by a dilution series.)

For the next test, the system named is 7G8. In words: qHTS profiling for inhibitors of Plasmodium falciparum proliferation (AID 504749). Also: nearly all actives have a fitted effect of over 60% in size. Also: potency is read from the fitted curve at half-maximal effect. The settings on record: P. falciparum in erythrocytes, SYBR Green DNA, 72 h; series mostly up to 12.8 µM. The method in brief:
(§1)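 Quantitative HTS: compounds pinned into medium, infected erythrocytes added (0.3% parasitemia, 2.5% hematocrit), 72 h culture at 37 C under 5% CO2. Saponin/Triton lysis with SYBR Green I, overnight RT, then fluorescence read.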

The next test relates to CP335. The description is as above. As to conditions: P. falciparum in erythrocytes, SYBR Green DNA, 72 h; series mostly up to 12.8 µM. The method in brief: as §1
A further test has as its system GB4. The description is as above. As to conditions: P. falciparum in erythrocytes, SYBR Green DNA, 72 h; series mostly up to 12.8 µM. In short, it runs like this:
as §1

The test system of the next test is P94_40. The description is as above. The settings on record: P. falciparum in erythrocytes, SYBR Green DNA, 72 h; series mostly up to 12.8 µM. In short, it runs like this: as §1
In a further test the test system is PC26. The description is as above. The settings on record: P. falciparum in erythrocytes, SYBR Green DNA, 72 h; series mostly up to 12.8 µM. The method in brief:
as §1

The next test deals with CP211. The test is described as above. As to conditions: P. falciparum in erythrocytes, SYBR Green DNA, 72 h; series mostly up to 12.8 µM. In short, it runs like this: as §1
In another test the test system is CP215. Described as above. The settings on record: P. falciparum in erythrocytes, SYBR Green DNA, 72 h; series mostly up to 12.8 µM. In short, it runs like this: as §1
The test system of the next test is CP260. The test is described as above. As to conditions: P. falciparum in erythrocytes, SYBR Green DNA, 72 h; series mostly up to 12.8 µM. In short, it runs like this:
as §1

A further test relates to CP266. The description is as above. The settings on record: P. falciparum in erythrocytes, SYBR Green DNA, 72 h; series mostly up to 12.8 µM. The method in brief:
as §1

For a further test, the system named is CP269. The description is as above. As to conditions: P. falciparum in erythrocytes, SYBR Green DNA, 72 h; series mostly up to 12.8 µM. In short, it runs like this: as §1
A further test relates to CP297. The description is as above. The settings on record: P. falciparum in erythrocytes, SYBR Green DNA, 72 h; series mostly up to 12.8 µM. In short, it runs like this:
as §1

A further test has as its system CP315. Described as above. As to conditions: P. falciparum in erythrocytes, SYBR Green DNA, 72 h; series mostly up to 12.8 µM. In short, it runs like this:
as §1

A further test deals with DFO2036. The test is described as above. As to conditions: P. falciparum in erythrocytes, SYBR Green DNA, 72 h; series mostly up to 12.8 µM. In short, it runs like this:
as §1

The test system of the next test is W2. The description is as above. The settings on record: P. falciparum in erythrocytes, SYBR Green DNA, 72 h; series mostly up to 12.8 µM. The method in brief: as §1
The target in test [3] is Cytochrome P450 2C9 (Homo sapiens) (UniProt P11712). Put plainly: qHTS Assay for Inhibitors and Substrates of Cytochrome P450 2C9 (AID 883). Also: nearly all actives have a fitted effect of over 60% in size. The method in brief:
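Human CYP2C9 (10nM) hydroxylated Luciferin-H (100uM, at its KM) to luciferin in 25mM KPO4. Compound was preincubated 10 min at 37C, then NADPH regeneration started a 60 min reaction at 37C. Luminescence was read after detection reagent, normalized to 57uM sulphaphenazole.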

The target in test [4] is Cytochrome P450 2C19 (Homo sapiens) (UniProt P33261). Put plainly: qHTS Assay for Inhibitors and Substrates of Cytochrome P450 2C19 (AID 899). Also: nearly all actives have a fitted effect of over 60% in size. In short, it runs like this: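 Human CYP2C19 (5nM) with Luciferin-H EGE at 10uM (its KM) in 50mM KPO4 was preincubated with compound for 10 min at 37C. NADPH regeneration started a 60 min 37C reaction. Luciferin was read by luminescence, normalized to 57uM ketoconazole.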

Test [5] concerns the target Cytochrome P450 2D6 (Homo sapiens) (UniProt P10635). Put plainly: qHTS Assay for Inhibitors and Substrates of Cytochrome P450 2D6 (AID 891). Also: potency is read from the fitted curve at half-maximal effect; nearly all actives have a fitted effect of over 60% in size. The method in brief:
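Luminescent read-out of luciferin formed by 5 nM human CYP2D6 demethylating 30 uM Luciferin-ME EGE (Km level) over 60 min at room temperature after NADPH regeneration addition. Data normalized to full inhibition by 1.43 uM quinidine.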

Test [6] concerns the target Cytochrome P450 3A4 (Homo sapiens) (UniProt P08684). In words: qHTS Assay for Inhibitors and Substrates of Cytochrome P450 3A4 (AID 884). Also: potency is read from the fitted curve at half-maximal effect; nearly all actives have a fitted effect of over 50% in size. The method in brief: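 Luminescent readout of luciferin produced by CYP3A4 (20 nM) dealkylation of Luciferin-PPXE, 25 uM (its KM). NADPH-driven reaction ran 60 min at RT after 10 min compound preincubation; data scaled to 57 uM ketoconazole as 100% inhibition.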

Chain of Cytochrome P450 2C9 (Homo sapiens) (P11712 whole entry, looked up): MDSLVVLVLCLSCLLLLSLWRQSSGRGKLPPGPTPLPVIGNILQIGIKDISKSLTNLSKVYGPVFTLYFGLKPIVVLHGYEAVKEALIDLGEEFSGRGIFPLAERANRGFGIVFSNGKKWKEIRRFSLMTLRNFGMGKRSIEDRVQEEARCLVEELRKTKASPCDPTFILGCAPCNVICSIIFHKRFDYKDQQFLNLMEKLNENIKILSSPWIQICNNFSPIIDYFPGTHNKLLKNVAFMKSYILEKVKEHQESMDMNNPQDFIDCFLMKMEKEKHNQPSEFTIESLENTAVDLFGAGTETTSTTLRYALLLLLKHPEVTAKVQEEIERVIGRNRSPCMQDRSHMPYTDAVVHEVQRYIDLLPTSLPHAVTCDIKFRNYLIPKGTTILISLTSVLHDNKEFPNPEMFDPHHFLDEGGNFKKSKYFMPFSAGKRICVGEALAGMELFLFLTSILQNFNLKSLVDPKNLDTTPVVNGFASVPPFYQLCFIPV
Chain of ATP-dependent 6-phosphofructokinase (Trypanosoma brucei brucei) (O15648 whole entry, looked up): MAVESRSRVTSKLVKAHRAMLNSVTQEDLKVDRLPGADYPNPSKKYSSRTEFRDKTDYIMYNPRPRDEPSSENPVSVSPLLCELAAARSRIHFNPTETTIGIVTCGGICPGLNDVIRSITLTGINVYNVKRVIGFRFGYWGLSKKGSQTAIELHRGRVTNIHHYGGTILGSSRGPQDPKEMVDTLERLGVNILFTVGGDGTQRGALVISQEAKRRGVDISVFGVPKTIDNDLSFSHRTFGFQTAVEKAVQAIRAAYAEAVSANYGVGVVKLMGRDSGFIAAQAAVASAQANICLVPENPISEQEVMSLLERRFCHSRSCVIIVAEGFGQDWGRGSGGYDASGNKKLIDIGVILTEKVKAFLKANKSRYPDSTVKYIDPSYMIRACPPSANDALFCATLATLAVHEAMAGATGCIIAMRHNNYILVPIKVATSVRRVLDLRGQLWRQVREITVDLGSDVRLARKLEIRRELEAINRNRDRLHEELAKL
Chain of Cytochrome P450 3A4 (Homo sapiens) (P08684 whole entry, looked up): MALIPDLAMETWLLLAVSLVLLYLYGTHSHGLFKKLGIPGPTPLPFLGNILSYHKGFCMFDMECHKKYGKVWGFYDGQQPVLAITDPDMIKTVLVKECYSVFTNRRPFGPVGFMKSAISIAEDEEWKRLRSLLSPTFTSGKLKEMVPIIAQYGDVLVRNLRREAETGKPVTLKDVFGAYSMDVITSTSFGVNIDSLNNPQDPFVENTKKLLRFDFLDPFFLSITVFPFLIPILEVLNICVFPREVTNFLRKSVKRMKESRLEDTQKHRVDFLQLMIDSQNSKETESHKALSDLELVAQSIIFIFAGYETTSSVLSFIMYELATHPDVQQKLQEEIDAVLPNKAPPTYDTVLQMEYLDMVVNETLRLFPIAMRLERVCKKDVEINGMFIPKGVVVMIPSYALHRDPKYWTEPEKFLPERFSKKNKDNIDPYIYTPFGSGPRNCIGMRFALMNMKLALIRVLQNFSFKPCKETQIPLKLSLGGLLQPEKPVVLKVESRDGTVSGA
Chain of Cytochrome P450 2C19 (Homo sapiens) (P33261 whole entry, looked up): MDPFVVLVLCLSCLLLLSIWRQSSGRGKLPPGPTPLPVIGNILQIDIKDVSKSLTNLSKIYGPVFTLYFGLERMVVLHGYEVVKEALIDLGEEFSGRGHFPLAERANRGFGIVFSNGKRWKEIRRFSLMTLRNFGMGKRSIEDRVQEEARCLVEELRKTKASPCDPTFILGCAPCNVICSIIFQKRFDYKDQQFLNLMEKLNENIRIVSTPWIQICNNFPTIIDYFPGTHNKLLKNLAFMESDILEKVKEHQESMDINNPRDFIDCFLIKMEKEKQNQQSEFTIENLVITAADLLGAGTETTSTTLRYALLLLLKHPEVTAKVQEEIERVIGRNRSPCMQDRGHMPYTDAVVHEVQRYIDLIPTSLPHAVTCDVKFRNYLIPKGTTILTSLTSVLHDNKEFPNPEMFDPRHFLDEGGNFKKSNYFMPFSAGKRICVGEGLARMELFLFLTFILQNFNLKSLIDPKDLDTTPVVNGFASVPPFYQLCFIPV
Chain of Cytochrome P450 2D6 (Homo sapiens) (P10635 whole entry, looked up): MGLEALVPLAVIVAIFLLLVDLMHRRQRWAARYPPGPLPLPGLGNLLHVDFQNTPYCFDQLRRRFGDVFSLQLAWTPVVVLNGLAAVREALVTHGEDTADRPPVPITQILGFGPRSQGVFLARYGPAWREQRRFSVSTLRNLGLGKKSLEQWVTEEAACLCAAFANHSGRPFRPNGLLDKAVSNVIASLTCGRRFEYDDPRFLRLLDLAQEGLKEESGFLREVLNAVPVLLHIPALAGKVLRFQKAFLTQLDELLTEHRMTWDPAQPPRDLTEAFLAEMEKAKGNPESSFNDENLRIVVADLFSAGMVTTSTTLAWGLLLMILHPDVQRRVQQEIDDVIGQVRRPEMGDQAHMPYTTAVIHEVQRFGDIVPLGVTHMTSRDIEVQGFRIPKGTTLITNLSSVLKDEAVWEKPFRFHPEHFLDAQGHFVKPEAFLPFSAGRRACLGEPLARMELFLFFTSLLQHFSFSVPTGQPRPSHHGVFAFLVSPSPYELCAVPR

In the case of `C/C(=C(/CCO)SSC[C@@H]1CCCO1)N(C=O)Cc1cnc(C)nc1N`, the Potency result in test [1] is “inactive”.
In the case of `CC[C@@H]1OC(=O)[C@H](C)[C@H](O[C@@H]2C[C@](C)(OC)[C@H](O)[C@H](C)O2)[C@H](C)[C@H](O[C@@H]2O[C@@H](C)C[C@@H](N(C)C)[C@@H]2O)[C@](C)(O)C[C@H](C)C(=NOCOCCOC)[C@H](C)[C@H](O)[C@]1(C)O`, the Potency result (in test [1]; in the test on 7G8; in the test on CP335; in the test on GB4; with P94_40; in the test on PC26) was “inactive” throughout. Besides, in [2], the result was inactive.
As for `CO[C@]1(NC(=O)C2SC(=C(C(N)=O)C(=O)O)S2)C(=O)N2C(C(=O)O)=C(CSc3nnnn3C)CS[C@H]21` (stereo partly drawn), the call in [2] was inactive. In addition, the Potency entry in the test on 7G8, in the test with CP211, with CP215, in the test with CP260, in the test on CP266 and with CP269 was “inactive” each time. Moreover, the Potency entry in the test with CP297, with CP315, in the test on DFO2036, in the test on GB4, in the test on P94_40 and in the test with PC26 was “inactive” throughout. Also, in the test on W2, the Potency entry was “inactive”.
Take `Nc1ccccc1S(N)(=O)=O`: the Potency result in [3] is “inactive”.
Consider `COc1ccc([C@@H]2CC(=O)c3c(O)cc(O[C@H]4O[C@@H](CO[C@H]5O[C@@H](C)[C@@H](O)[C@@H](O)[C@@H]5O)[C@@H](O)[C@@H](O)[C@@H]4O)cc3O2)cc1O`, for which the Potency result in the test on 7G8, in the test with CP211, in the test on CP215, in the test with CP260, in the test on CP266 and in the test on CP269 was “inactive” each time. The Potency result with CP297, in the test with CP315, in the test on GB4, in the test with P94_40, in the test with PC26 and in the test on W2 was “inactive” in each case.
Regarding `CCOC(=O)[C@H](CCc1ccccc1)N[C@@H](C)C(=O)N1[C@H](C(=O)O)C[C@H]2CCC[C@@H]21`, the call in [4] and in [2] was inactive. Also, the Potency entry in the test with 7G8, in the test with CP211, with CP215, in the test with CP260, in the test with CP266 and in the test with CP269 was “inactive” each time. Further, the Potency result in the test with CP315, in the test on CP335, in the test with DFO2036, in the test with GB4, with P94_40 and in the test with PC26 was “inactive” each time. Besides, in the test on W2, the Potency entry was “inactive”.
Turning to `CC(=O)OCC(=O)[C@@]1(O)CC[C@@H]2[C@H]3CCC4=CC(=O)C=C[C@]4(C)[C@]3(F)[C@@H](O)C[C@@]21C`, the Potency entry in the test with 7G8, in the test on CP211, in the test with CP215, in the test with CP260, in the test on CP266 and in the test with CP269 was “inactive” throughout. Also, the Potency result with CP297, with CP315, in the test on CP335, with DFO2036, in the test with GB4 and in the test on PC26 was “inactive” each time. Moreover, the Potency entry with W2 is “inactive”.
In the case of `C[C@H](N[C@@H](C)COc1ccccc1)[C@H](O)c1ccc(O)cc1`, the Potency in test [5] is 0.316 µM (active); in the test with W2, 4.55 µM (active). The molecule was classed as inactive in [2]. Moreover, the Potency entry with 7G8, with CP211, with CP215, in the test on CP260, with CP269 and in the test with CP315 was “inactive” in each case. For the same molecule, the Potency entry with CP335, with P94_40 and with PC26 was “inactive” in each case.
Regarding `CO[C@H]1[C@@H](OC(N)=O)[C@H](O)[C@@H](Oc2ccc3c(O)c(NC(=O)c4ccc(O)c(CC=C(C)C)c4)c(=O)oc3c2C)OC1(C)C`, the molecule was called inactive in test [2]. In addition, the Potency entry in the test on 7G8, with CP211, in the test with CP215, in the test with CP260, in the test on CP269 and in the test with CP315 was “inactive” throughout. Further, the Potency result in the test on CP335, in the test on DFO2036, with GB4, with P94_40 and in the test with PC26 was “inactive” throughout.
Take `O=C1O[C@H](CN2CCOCC2)CN1/N=C\c1ccc([N+](=O)[O-])o1`: the outcome in test [2] was inactive. Moreover, in the test with 7G8, the Potency was 3.55 µM (active). Also, the Potency result in the test on CP211, in the test on CP215, in the test on CP266, in the test on CP269, in the test with CP297 and in the test with CP315 was “inactive” throughout. The Potency entry in the test on CP335, with GB4 and in the test with PC26 was “inactive” throughout.
Turning to `O=C(/C=C\c1ccc(O)c(O)c1)O[C@@H]1C[C@](O)(C(=O)O)C[C@@H](O)[C@@H]1O`, the Potency entry in [3] was “inactive”.
Take `CC(=O)[C@@]1(O)CC[C@H]2[C@H]3C[C@@H](C)C4=CC(=O)C=C[C@]4(C)[C@@]3(F)[C@@H](O)C[C@]21C`: the Potency result (in test [1]; with CP211; in the test with CP215; with CP260; with CP269; with CP297) was “inactive” each time. Moreover, the Potency result in the test on CP315, in the test on CP335, with GB4 and with P94_40 was “inactive” each time.
Turning to `NC(=O)N/N=C\c1ccc([N+](=O)[O-])o1`, the Potency entry in test [1] is “inactive”.
For `CN(C)CCn1nnnc1SCC1=C(C(=O)O)N2C(=O)[C@@H](NC(=O)Cc3csc(N)n3)[C@@H]2SC1`, the results for the Potency in the test with 7G8 and with W2 were 3.55 µM (active) and 6.42 µM (active), respectively. Besides, the Potency entry with CP211, with CP215, with CP266, with CP297 and in the test with CP315 was “inactive” throughout.
Regarding `COc1cc2c(cc1OC)-c1cc3ccc(OC)c(OC)c3c[n+]1CC2`, in test [1], the Potency entry was “inactive”.
As to `C[C@@]12CC[C@@H]3c4ccc(O)cc4CC[C@H]3[C@H]1C[C@@H](O)[C@H]2O`, the Potency entry in test [3] is “inactive”.
Turning to `CS(=O)(=O)c1ccc([C@H](O)[C@H](CO)NC(=O)C(Cl)Cl)cc1`, the call in test [2] was inactive. In addition, the Potency entry in the test on 7G8, with CP260, in the test on CP266 and in the test on PC26 was “inactive” in each case.
On to `C[N+]1(C)C[C@@H](O)C[C@@H]1C(=O)[O-]`, for which the Potency entry in [4] is “inactive”.
As to `CC(C)(C)CC(C)(C)c1ccc(OCOCCOCCO)c(Cc2cc(C(C)(C)CC(C)(C)C)cc(Cc3cc(C(C)(C)CC(C)(C)C)ccc3OCOCCOCCO)c2OCOCCOCCO)c1`, the Potency entry in test [1] was “inactive”.
As to `O=C(Nc1ccccc1)OC[C@H](CN1CCCCC1)OC(=O)Nc1ccccc1`, the Potency in test [5] was 0.398 µM (active). Also, in test [2], the call was inactive. Besides, the Potency entry in the test with CP211, in the test on CP215, with CP260, in the test with CP266, in the test with CP269 and in the test on CP297 was “inactive” each time. For the same molecule, the Potency result in the test on CP315, in the test with CP335, in the test on DFO2036, in the test on GB4, in the test on P94_40 and in the test with PC26 was “inactive” throughout.
In the case of `Cc1c(C)c2c(c(C)c1O)CC[C@@](C)(C(=O)O)O2`, the Potency entry in test [1] is “inactive”.
In the case of `N#Cc1cccc(-c2cncnc2-n2ccnc2)c1`, the Potency in test [6] was 2.51 µM (active). Also, in [1], the Potency result was “inactive”.
